The text below walks through data of ChEMBL document CHEMBL3988442, “University of Dundee, Small-Polar-MMV Screening Library” (2021).

The campaign covered roughly 69,000 compounds. About 950 (1.4%) showed an effect of 50% or more. This is one part of a sample in which strong results are shown more often than they occur.

The subject of the test is Mycobacterium tuberculosis. The test can be described thus: Cornell M. t heat shock assay. Further: in the data most compounds retested in dose-response had high values. The class given is functional, organism-based. More on the design: dose or concentration left out as unconfirmed.
Consider `c1cc(-c2nc(CN3CCc4c(ncn4C4CC4)C3)cs2)cs1`, for which the “Percent Effect” value is 24.33%.
Turning to `Cn1cc(CN2CCC3(CC2)CCN(C(=O)c2cscn2)CC3)cn1.O=C(O)C(F)(F)F`, the “Percent Effect” value is -25.9%.
For `CCCS(=O)(=O)N1CCCC(c2nc(-c3ccccc3)c[nH]2)C1` (stereo not drawn), the “Percent Effect” value is 97.89%.
The figure for `CC(CCSc1ccccc1)N1CCCN(C(N)=O)CC1` (stereo not drawn) is 30.42%; for `CC(=O)N1CC(=O)N(c2cnn(C)c2)CC12CCN(Cc1cccs1)C2.O=C(O)C(F)(F)F` (stereo not drawn) it is -1.108%; for `CCS(=O)(=O)N1CCOC2(CCCN(Cc3ccccn3)C2)C1.O=C(O)C(F)(F)F` (stereo not drawn) it is 2.925%.
The figure for `O=C(O)C(F)(F)F.O=C1Nc2ccccc2C12CCN(c1nccs1)CC2` is -0.7259%; for `Cc1cccn2cc(CN3CCCC(O)C3)nc12` (stereo not drawn) it is -6.265%; for `Cc1noc(C)c1CCC(=O)N1CCN(CCn2cccn2)CC1` it is -5.618%.
Under `Cc1ccc(CN(CCCn2ccnc2)Cc2cccs2)s1.O=C(O)CC(O)(CC(=O)O)C(=O)O` stands 106%.
Consider `CCNc1ccnc(CN2CCCC2C(=O)Nc2nccs2)c1` (stereo not drawn), for which the “Percent Effect” value was 13.04%.
Take `Cc1c(C(=O)NC2=NCCS2)cnn1-c1ccc(Cl)cc1`: the “Percent Effect” value was 22.26%.
The figure for `Cc1cnn(CCNCc2csc(-c3ccco3)n2)c1` is 52.61%; for `Cc1cccc(CN2CCCC2c2cncc(Nc3nncs3)n2)c1` (stereo not drawn) it is 96.91%; for `COc1ccc(OCCNCc2c(C)nn(C)c2N(C)C)cc1.Cl` it is 36.3%.
On to `CCN1CCC(c2nc3ccc(NC4CCC4)cn3n2)CC1.O=C(O)C(F)(F)F`, for which the “Percent Effect” value was found to be 28.46%.
For `Cc1cnn(CC(C)NCc2ccc(OCc3nccn3C)cc2)c1` (stereo not drawn), the “Percent Effect” value is given as -7.408%.
On to `CN(C)S(=O)(=O)N1C[C@H]2C[C@H](C(=O)Nc3ccccc3)[C@@H](C1)O2`, for which the “Percent Effect” value was 3.45%.
Take `Cc1nc(Nc2ccccn2)cc(C2CCCN2Cc2ncc[nH]2)n1` (stereo not drawn): the “Percent Effect” value is 21.63%.
Regarding `CCN1CCc2cc(-c3cncn3CC(=O)NC(C)(C)C)ccc21.Cl`, the “Percent Effect” value was 19.95%.
Under `NCCc1c(-c2ccccc2)[nH][nH]c1=O.O=C(O)C(=O)O` stands -25.01%.
As to `Cc1nc(C)c2c(n1)CCN(Cc1ccco1)CC2`, the “Percent Effect” value is recorded as 1.706%.
For the compound `OC(CN(Cc1ccccc1)Cc1cscn1)c1cccs1` (stereo not drawn), the “Percent Effect” value is reported as 5.463%.
As for `CC(C)c1nc(CSc2nnc(-c3cccs3)n2CC(N)=O)no1`, the “Percent Effect” value came to 87.51%.
Regarding `CC(Cn1cccn1)NCc1csc(-c2ccccc2F)n1` (stereo not drawn), the “Percent Effect” value is on record as 54.47%.
In the case of `CC(=O)N1C[C@@H]2CC[C@H](C1)N(S(=O)(=O)c1ccccc1Cl)C2`, the “Percent Effect” value is -21.33%.
With `Cc1ccc(CN2C[C@@H]3CCN(Cc4cccnc4)C(=O)[C@H]3C2)s1.O=C(O)C(F)(F)F.O=C(O)C(F)(F)F`, the “Percent Effect” value was -19.89%.
On to `CC(C)Nc1cc(N2CCC(n3cc(C4CC4)nn3)CC2)ncn1`, for which the “Percent Effect” value is recorded as -24.54%.
With `O=C(CC1CC1)N1CCC2(CCCN(CCOc3ccccc3)C2)C1.O=C(O)C(F)(F)F` (stereo not drawn), the “Percent Effect” value is -8.964%.
For the compound `COCC(C)(CCO)NC(=O)Nc1cccc(Br)c1C` (stereo not drawn), the “Percent Effect” value is 16.48%.
Consider `Cc1noc(NC(=O)c2ccc(F)cc2)n1`, for which the “Percent Effect” value was determined as 105.9%.
In the case of `Cc1noc(NC(=O)c2ccccc2)n1`, the “Percent Effect” value came to 75.22%.
Consider `OCc1ccc(CN(CCCn2ccnc2)Cc2cccnc2)o1`, for which the “Percent Effect” value was 13%.
For the compound `O=C(CN1CCOC(Cn2cccn2)C1)NCc1cccs1` (stereo not drawn), the “Percent Effect” value is reported as -0.5047%.
Take `CC[C@@H]1N(Cc2cccnc2)CCC[C@]12CCC(=O)N2C.O=C(O)C(F)(F)F.O=C(O)C(F)(F)F`: the “Percent Effect” value is listed as -6.56%.
For `CCOCC(=O)Nc1nccn1Cc1ccc(Br)cc1`, the “Percent Effect” value stood at 106.8%.
On to `Cc1ccc(CN2CCC3(CCC(C(=O)N(C)C)O3)CC2)o1.O=C(O)C(F)(F)F` (stereo not drawn), for which the “Percent Effect” value is -7.412%.
As to `CCc1nnc(CN(C)c2nc(C(C)C)nc3c2cnn3C)o1`, the “Percent Effect” value is given as 106.1%.
Under `O=C(O)C(F)(F)F.O=C(O)C(F)(F)F.O=C(c1ccnnc1)N1C[C@@H]2OCCN(CCN3CCCC3)[C@@H]2C1` stands -5.03%.
In the case of `CCc1cc(NCCCNS(C)(=O)=O)nc(-c2ccncc2)n1`, the “Percent Effect” value was -1.348%.
On to `CCCS(=O)(=O)N1CC(=O)N(Cc2cccc(OC)c2OC)CC(O)C1` (stereo not drawn), for which the “Percent Effect” value is listed as 3.552%.
For `Cc1cc2n(n1)CC(CNC1CCN(Cc3ccccc3C)CC1)CN2` (stereo not drawn), the “Percent Effect” value was determined as 13.82%.
Turning to `COCC(=O)N1CCn2c(COc3cccnc3)cnc2C1C.O=C(O)C(F)(F)F` (stereo not drawn), the “Percent Effect” value is listed as 5.093%.
Take `CCN1c2ccc(-c3cncn3CCCn3ccnc3C)cc2CC1C.Cl` (stereo not drawn): the “Percent Effect” value was determined as 100.1%.
Consider `CC(=O)c1ccc(NC(=O)c2ccc3c(c2)C2(CCCCC2)CN3)cc1.O=C(O)C(F)(F)F`, for which the “Percent Effect” value is recorded as 36.54%.
As to `COc1ccc(CN2C[C@H]3CN(c4ccsc4)C(=O)[C@H]3C2)cc1.O=C(O)C(F)(F)F`, the “Percent Effect” value is on record as 16.76%.
Regarding `Cc1ccc(CN2Cc3nnn(C)c3C(COCc3ccccc3)C2)o1.O=C(O)C(F)(F)F` (stereo not drawn), the “Percent Effect” value worked out at -18.88%.
With `CC(C)(C)c1ccc(OCC(=O)O)c(CN2C[C@H]3C[C@H](O)C[C@H]3C2)c1`, the “Percent Effect” value is reported as -6.021%.
The figure for `Cc1nc(CN2CCCCC2Cn2cccn2)nc2ccccc12` (stereo not drawn) is 49.4%; for `Cc1ccc(N2CCC(c3cc(Cc4ccccc4)n[nH]3)CC2)nn1` it is 6.303%.
`Cc1nsc(NCCNS(=O)(=O)c2ccccc2)n1`: the “Percent Effect” value turned out to be -4.682%.
Turning to `CC(C)n1ccnc1CN1CCOC(CCc2ccccc2)C1` (stereo not drawn), the “Percent Effect” value is -0.01061%.
Under `O=C(NCCOc1ccccc1)Nc1cc(C(F)(F)F)c[nH]c1=O` stands 24.31%; under `CCCC(O)CN1CCC(=O)N(CCOC)Cc2ccccc21` (stereo not drawn), 30.93%.
Take `Cc1ccc(-c2cn[nH]c2C2CCCN(c3ccnc(C)n3)C2)cc1` (stereo not drawn): the “Percent Effect” value worked out at 19.62%.
On to `CCO[C@H]1CN(CC2CCOCC2)[C@@H]2CCCO[C@H]12.O=C(O)C(F)(F)F`, for which the “Percent Effect” value is 43.93%.
As for `Cc1cnnn1Cc1ncn2c1CN(Cc1cccs1)CCC2.O=C(O)C(F)(F)F`, the “Percent Effect” value was 1.772%.
Under `O=C(O)C(F)(F)F.c1ccc(N2CCCC3(CCN(Cc4ccsc4)C3)C2)nc1` (stereo not drawn) stands -1.694%.
